We go through twelve compounds from PMC5540273 (PLoS ONE, 2017).

Some test systems named below: KIT-autoinhibited; KIT; LATS1; LATS2; LCK; LIMK1; LIMK2; LRRK2; LTK; LYN; MAK; MAP3K15; MAP3K1; MAP3K2; MAP3K3.
Settings in all cases: concentration: 1 μM, replicates: in singlicate; n = 1
In a further experiment the test system is T1, JNK2.
T1 construct: gene MAPK9

The next experiment relates to T2, JNK3.
T2 construct: gene MAPK10

The test system of another experiment is T3, LKB1.
T3 construct: gene STK11

For another experiment, the system named is T4, LOK.
T4 construct: gene STK10

Another experiment concerns T5, LZK.
T5 construct: gene MAP3K13
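Also: KINOMEscan kinase panel screen.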

Regarding `COc1cc(Nc2ccnc3ccc(C(F)(F)F)cc23)cc(OC)c1OC` [GW577382], the “%Inh” value was 48% in the experiment with JNK2; 29% in the experiment on JNK3; 0% in the experiment with KIT-autoinhibited; 19% with KIT; 0% in the experiment on LATS1; 0% in the experiment on LATS2. Moreover, the “%Inh” value in the experiment with LCK worked out at 68%; in the experiment on LIMK1, 18%; in the experiment on LIMK2, 0%; in the experiment on LKB1 it was 0%; with LOK, 18%; in the experiment with LRRK2, 27%. Moreover, the “%Inh” value in the experiment on LTK is given as 0%; with LYN, 25%; with LZK, 30%; in the experiment on MAK, 12%; in the experiment on MAP3K15 it was 3%; in the experiment with MAP3K1, 4%. Moreover, the “%Inh” value in the experiment with MAP3K2 and in the experiment with MAP3K3 was 0% each time.

Consider `Cl.c1ccc(Cn2cnc3cc(Nc4ncnc5ccccc45)ccc32)cc1` [GW272142], for which the “%Inh” value was 7% in the experiment on JNK2; 0% with JNK3; 4% in the experiment with KIT-autoinhibited; 0% with KIT; 0% in the experiment with LATS1; 0% in the experiment on LATS2. The “%Inh” value with LCK was 25%; in the experiment on LIMK1, 0%; with LIMK2, 4%; in the experiment with LKB1, 0%; in the experiment on LOK it was 0%; with LRRK2, 0%. The “%Inh” value with LTK was 0%; in the experiment with LYN it was 0%; in the experiment on LZK it was 22%; with MAK, 0%; in the experiment with MAP3K15 it was 0%; with MAP3K1, 5%. Besides, the “%Inh” value in the experiment with MAP3K2 and in the experiment with MAP3K3 was 0% in each case.

Turning to `Cc1nn2c(=O)cc(N3CCOCC3)nc2n1Cc1cccc(Cl)c1Cl` [GSK2342769], the “%Inh” value is on record as 15% with JNK2; 5% with JNK3; 0% in the experiment with KIT-autoinhibited; 10% with KIT; 0% in the experiment with LATS1; 0% in the experiment on LATS2. Also, the “%Inh” value came to 5% in the experiment with LCK; 0% in the experiment with LIMK1; 0% with LIMK2; 0% in the experiment with LKB1; 0% with LOK; 22% in the experiment with LRRK2. Moreover, the “%Inh” value amounted to 0% in the experiment with LTK; 0% in the experiment with LYN; 0% with LZK; 20% with MAK; 9% in the experiment with MAP3K15; 17% in the experiment with MAP3K1. For the same compound, the “%Inh” value with MAP3K2 came to 16%; in the experiment with MAP3K3, 0%.

In the case of `CCC(=O)c1c(-c2ccccc2)c2cc(Cl)ccc2c(=O)n1Cc1cc(C(=O)NC2CC2)n(C)n1`, the “%Inh” value in the experiment with JNK2 worked out at 100%; with JNK3, 99.8%; with KIT-autoinhibited, 0%; in the experiment with KIT it was 58%; in the experiment with LATS1, 19%; in the experiment with LATS2, 1%. In addition, the “%Inh” value is 0% with LCK; 0% in the experiment on LIMK1; 0% in the experiment on LIMK2; 9% in the experiment with LKB1; 19% in the experiment with LOK; 3% with LRRK2. The “%Inh” value is 16% in the experiment on LTK; 0% in the experiment on LYN; 31% with LZK; 32% in the experiment with MAK; 11% in the experiment on MAP3K15; 9% with MAP3K1. In addition, the “%Inh” value in the experiment on MAP3K2 came out at 10%; in the experiment on MAP3K3, 12%.

Turning to `Cc1ccc(-c2ccc3c(ccc4sc5c(c43)NC[C@@H](C)N=C5N(C)C)n2)cn1`, the “%Inh” value in the experiment on JNK2 is 0%; in the experiment with JNK3, 0%; in the experiment on KIT-autoinhibited, 0%; with KIT, 0%; in the experiment on LATS1, 0%; in the experiment with LATS2, 18%. In addition, the “%Inh” value with LCK, in the experiment on LIMK1, in the experiment on LIMK2, in the experiment with LKB1, with LOK and in the experiment with LRRK2 was 0% throughout. The “%Inh” value in the experiment on LTK is reported as 0%; in the experiment on LYN, 0%; in the experiment on LZK it was 0%; in the experiment with MAK it was 17%; in the experiment with MAP3K15, 0%; in the experiment on MAP3K1 it was 0%. The “%Inh” value in the experiment on MAP3K2 and in the experiment with MAP3K3 was 0% each time.

Turning to `Nc1nc(-c2ccccc2F)c(-c2ccnc3ccccc23)s1` [GW560459], the “%Inh” value was 87% in the experiment with JNK2; 87% in the experiment on JNK3; 0% in the experiment with KIT-autoinhibited; 9% in the experiment on KIT; 0% in the experiment on LATS1; 0% with LATS2. Also, the “%Inh” value in the experiment on LCK was 11%; in the experiment with LIMK1, 1%; with LIMK2, 0%; in the experiment with LKB1, 0%; with LOK it was 0%; in the experiment on LRRK2, 8%. Besides, the “%Inh” value in the experiment with LTK is listed as 22%; in the experiment on LYN it was 0%; in the experiment on LZK, 30%; with MAK it was 23%; in the experiment with MAP3K15, 0%; in the experiment with MAP3K1, 3%. Also, the “%Inh” value in the experiment on MAP3K2 and in the experiment on MAP3K3 was 0% in each case.

For the compound `Nc1nccc2scc(-c3ccc4c(c3)CCN4C(=O)Cc3ccccc3)c12` [GSK2576924], the “%Inh” value with JNK2 is listed as 10%; in the experiment with JNK3, 0%; with KIT-autoinhibited, 5%; in the experiment on KIT it was 74%; in the experiment on LATS1, 0%; in the experiment on LATS2, 0%. In addition, the “%Inh” value is 11% in the experiment on LCK; 3% with LIMK1; 14% with LIMK2; 9% with LKB1; 21% in the experiment with LOK; 0% in the experiment on LRRK2. The “%Inh” value in the experiment on LTK is recorded as 69%; with LYN it was 0%; with LZK, 1%; in the experiment on MAK, 23%; with MAP3K15, 9%; in the experiment with MAP3K1 it was 0%. The “%Inh” value in the experiment with MAP3K2 came out at 12%; in the experiment with MAP3K3, 0%.

Consider `COc1ccc(-c2cc3c(C)nc(N)nc3n([C@H]3CC[C@H](OCCO)CC3)c2=O)cn1`, for which the “%Inh” value in the experiment with JNK2 was determined as 0%; in the experiment on JNK3, 0%; in the experiment with KIT-autoinhibited it was 0%; with KIT, 7%; in the experiment with LATS1, 26%; with LATS2 it was 11%. Further, the “%Inh” value with LCK is listed as 0%; in the experiment on LIMK1 it was 13%; in the experiment with LIMK2, 0%; in the experiment with LKB1 it was 40%; in the experiment on LOK, 9%; in the experiment on LRRK2 it was 0%. The “%Inh” value with LTK came to 9%; in the experiment on LYN, 0%; in the experiment with LZK it was 0%; in the experiment on MAK, 0%; in the experiment with MAP3K15, 0%; in the experiment with MAP3K1, 0%. Besides, the “%Inh” value with MAP3K2 and in the experiment on MAP3K3 was 0% each time.

In the case of `COc1cc(OC)cc(-c2cc3cnc(N)nc3nc2NC(=O)NC(C)(C)C)c1`, the “%Inh” value was 0% in the experiment with JNK2; 0% in the experiment with JNK3; 0% with KIT-autoinhibited; 0% in the experiment on KIT; 0% in the experiment on LATS1; 34% in the experiment on LATS2. For the same compound, the “%Inh” value with LCK stood at 0%; in the experiment with LIMK1, 0%; in the experiment with LIMK2, 0%; in the experiment on LKB1, 0%; in the experiment with LOK it was 13%; in the experiment on LRRK2, 0%. Also, the “%Inh” value in the experiment on LTK, in the experiment with LYN, with LZK, in the experiment with MAK, in the experiment on MAP3K15 and with MAP3K1 was 0% throughout. Besides, the “%Inh” value with MAP3K2 worked out at 0%; with MAP3K3, 13%.

Regarding `Cc1cccc(-c2nc(Nc3ccc4c(cnn4C)c3)c3ccccc3n2)n1` [GW876731], the “%Inh” value with JNK2 came out at 60%; in the experiment on JNK3, 28%; in the experiment with KIT-autoinhibited, 0%; in the experiment with KIT it was 7%; in the experiment with LATS1, 0%; with LATS2, 0%. The “%Inh” value in the experiment on LCK was 0%; with LIMK1 it was 0%; in the experiment with LIMK2, 0%; in the experiment on LKB1 it was 48%; in the experiment on LOK, 10%; with LRRK2, 0%. The “%Inh” value stood at 0% in the experiment with LTK; 5% with LYN; 0% in the experiment on LZK; 29% in the experiment with MAK; 0% in the experiment on MAP3K15; 0% in the experiment with MAP3K1. Further, the “%Inh” value was 12% in the experiment with MAP3K2 and 10% in the experiment with MAP3K3.

In the case of `COc1ccc(-c2cc3c(C)nc(N)nc3n([C@H]3CC[C@H](O)CC3)c2=O)cn1`, the “%Inh” value in the experiment with JNK2 was found to be 0%; in the experiment on JNK3, 0%; with KIT-autoinhibited, 0%; in the experiment on KIT, 0%; with LATS1, 0%; with LATS2, 7%. The “%Inh” value with LCK, in the experiment on LIMK1, with LIMK2, in the experiment with LKB1, in the experiment with LOK and in the experiment with LRRK2 was 0% throughout. The “%Inh” value in the experiment on LTK, in the experiment with LYN, in the experiment with LZK, in the experiment on MAK, in the experiment with MAP3K15 and in the experiment with MAP3K1 was 0% throughout. Also, the “%Inh” value with MAP3K2 and with MAP3K3 was 0% in each case.

On to `Cn1c(=O)c(F)c(Nc2ccc(I)cc2F)c2c(=O)n(OC[C@H](O)CO)cnc21`, for which the “%Inh” value came out at 0% with JNK2; 0% in the experiment on JNK3; 0% in the experiment on KIT-autoinhibited; 7% with KIT; 18% with LATS1; 0% in the experiment on LATS2. Also, the “%Inh” value is on record as 1% in the experiment on LCK; 14% in the experiment on LIMK1; 26% with LIMK2; 0% in the experiment on LKB1; 2% in the experiment with LOK; 0% with LRRK2. Besides, the “%Inh” value in the experiment on LTK worked out at 20%; in the experiment on LYN, 14%; with LZK it was 0%; in the experiment on MAK, 0%; with MAP3K15, 0%; in the experiment with MAP3K1 it was 0%. Also, the entries for the “%Inh” value with MAP3K2 and in the experiment with MAP3K3 were 0% and 4%, respectively.
